Sampled rows, rich in hits. Any-hit rate of the full collection: about 2.7%.
TCR CD3 inh: inhibitors of human TCR-CD3 interaction; 0.37% of 360,000 active; TAMRA-labeled TCR probe fluorescence, biochemical; inhibition, % at 9.4 µM; in the data active = inhibition above about 19%;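 note: recombinant mutant TCR 2C K166C tagged with TAMRA read by polarization; 0% = receptor in buffer alone and 100% = receptor with positive control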
PAFAH1B2 inh: blocks human PAF acetylhydrolase 1b catalytic subunit 2. recombinant PAFAH1B2, FP-rhodamine activity probe, fluorescence polarization. inhibition, % at 3.39 µM. 1.2% of 340,000 active. AID 492953;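 active = inhibition above the mean of all tested compounds plus 3 SD, cut at about 24% in these data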;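 note: 0% = enzyme with DMSO and 100% = wells lacking PAFAH1B2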
Target sequence (P68402 whole entry, looked up): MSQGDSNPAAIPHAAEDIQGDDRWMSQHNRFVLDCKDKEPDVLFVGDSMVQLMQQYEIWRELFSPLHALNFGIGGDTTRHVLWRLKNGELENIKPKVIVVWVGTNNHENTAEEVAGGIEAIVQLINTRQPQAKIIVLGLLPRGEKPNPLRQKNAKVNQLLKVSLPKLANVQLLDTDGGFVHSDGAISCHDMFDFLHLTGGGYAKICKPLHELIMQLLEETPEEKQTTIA
PAFAH2 FP inh: inhibitors of human PAFAH2; 0.99% of 340,000 active; AID 492956; inhibition, % at 3.39 µM; Q99487; recombinant PAFAH2, FP-rhodamine activity probe, fluorescence polarization;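 active = inhibition above the mean over all tested compounds plus 3 SD, cut at about 30% in these data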;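 note: inhibitors block probe labeling of enzyme so polarization drops; 0% = enzyme with DMSO and 100% = wells lacking PAFAH2 protein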
pPAFAH FP inh: pPAFAH (human) enzyme inhibition; Q13093; 1.5% of 330,000 active; recombinant pPAFAH, FP-rhodamine probe fluorescence polarization; inhibition, % at 3.39 µM;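 active = inhibition above the mean inhibition across the screen plus 3 SD, cut at about 25% in these data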;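 note: inhibitors block binding of the rhodamine activity-based probe so polarization drops; 0% = enzyme with DMSO and 100% = wells lacking pPAFAH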
PAFAH1B3 inh: blocks human PAF acetylhydrolase 1B catalytic subunit 3. Q15102. inhibition, % at 3.39 µM. 0.28% of 340,000 active. recombinant PAFAH1B3, FP-rhodamine probe, fluorescence polarization;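 active = inhibition above the screen-wide average of all tested compounds plus 3 SD, cut at about 25% in these data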;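 note: 0% = enzyme with DMSO only and 100% = wells lacking PAFAH1B3 protein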
Target sequence (Q15102 whole entry, looked up): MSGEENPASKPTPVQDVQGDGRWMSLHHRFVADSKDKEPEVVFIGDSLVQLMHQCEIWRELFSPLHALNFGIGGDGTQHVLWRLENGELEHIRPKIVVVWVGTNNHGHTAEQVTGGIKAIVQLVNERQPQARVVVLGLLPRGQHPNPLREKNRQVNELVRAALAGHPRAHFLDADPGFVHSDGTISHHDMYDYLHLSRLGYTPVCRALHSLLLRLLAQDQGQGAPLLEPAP
An asterisk follows results filed as active; / = no result given; + = active, no number.

SMILES | TCR CD3 inh | PAFAH1B2 inh | PAFAH2 FP inh | pPAFAH FP inh | PAFAH1B3 inh
CC(NC(=O)C1CCCN1C(=O)c1cccs1)c1ccc(Cl)cc1Cl (stereo not given) | -4.1 | / | / | / | /
Cc1ccc(NC(=O)CC(=O)c2ccc([N+](=O)[O-])cc2)cc1S(=O)(=O)Nc1cccc(Cl)c1 | 4.7 | 27.1* | 19.5 | -15.3 | 23.6
COc1cc(/C=C2\SC(c3ccc(C)cc3)=NC2=O)cc(OC)c1O | -0.7 | 7.8 | 15.6 | 7.5 | 6.2
COc1cc(/C=N/NC(=O)c2cccc([N+](=O)[O-])c2)cc(OC)c1O | 2.2 | 5.3 | 2.0 | 4.8 | 7.8
COc1ccc(N=C2Sc3ccccc3[C@@H]3C[C@H]4[C@H](CON4C)CN23)c(OC)c1 | -1.0 | / | / | / | /
Cc1cc(=O)[nH]c2nnc(-c3ccc(Br)cc3)n12 | 3.6 | 11.5 | 23.8 | / | 3.2
O=C(N/N=C/c1c(O)ccc2ccccc12)Nc1ccccc1 | 4.1 | / | / | 26.6* | /
CCOC(=O)c1c(NC(=O)Cc2ccccc2)sc2c1CC(C)(C)NC2(C)C | -0.7 | -2.6 | -1.1 | 31.9* | 6.0
Nc1ncnc2c1nc(Sc1ccc(Cl)cc1)n2[C@@H]1O[C@@H]2COP(=O)(O)O[C@H]2[C@H]1O | -1.4 | 25.8* | -4.5 | 2.4 | 4.0
COC(=O)N1C[C@H](O)[C@H](O)C[C@@H]1c1ccccc1Br | -2.7 | / | / | / | /
Cc1cccc(C)c1OCC(=O)Nc1oc(-c2ccccc2)c(-c2ccccc2)c1C#N | -0.1 | -1.7 | -19.5 | -5.5 | 2.5
O=S(=O)(Nc1cc(Sc2cccc3cccnc23)c(O)c2ccccc12)c1ccc(F)cc1 | -2.7 | / | / | 34.2* | /
O=C(COC(=O)c1cc[n+]([O-])cc1)Nc1c(Cl)cccc1C(F)(F)F | -5.3 | 3.8 | -4.3 | -1.6 | 4.4
Nc1ccc(CSc2ccccc2)cc1 | -0.4 | 31.6* | 8.7 | / | 7.4
CCOC(=O)C1=C(C)c2ccccc2N(S(=O)(=O)C(F)(F)F)C1C(=O)OCC (stereo not given) | 1.4 | 4.8 | 7.2 | 1.2 | 9.6
CC(C)c1ccc(C(C)NCCS(=O)(=O)c2ccc(Cl)cc2)cc1 (stereo not given) | -2.1 | 33.6* | 5.4 | 1.2 | 6.2
CCc1ccc(/C=C2\SC(=S)N(CCCC(=O)Nc3ccccc3C(=O)O)C2=O)cc1 | -1.6 | 55.0* | 30.7* | -4.1 | -2.2
O=c1c(O)c(-c2ccc(O)c(O)c2)oc2cc(O)ccc12 | 18.4 | 14.9 | 66.4* | / | 37.6*
O=c1c2c(O)cc(O)cc2oc2c(O)ccc(O[C@H]3O[C@@H](CO)[C@H](O)[C@@H](O)[C@@H]3O)c12 | 9.7 | 7.9 | -0.4 | 7.2 | 12.4
COc1ccc(CN2C(=O)c3ccccc3C2C(=O)NC2CCC(C)CC2)c(OC)c1 (stereo not given) | 8.2 | 25.7* | 1.2 | 10.7 | 10.6
CC(=O)Nc1ccc(NC(=O)C(C)OC(=O)CSc2ccc(Br)cc2C)cc1 (stereo not given) | -1.6 | 24.5* | 9.7 | 15.1 | -4.5
CCOC(=O)Cc1csc(NC(=O)c2sc3nc4ccc(CC)cc4cc3c2N)n1 | 8.1 | 0.1 | -5.5 | 33.6* | -0.5
Cc1ccc(C(=O)O)cc1NC(=O)CSc1nnc(-c2ccccc2F)n1C1CCCCC1 | 0.6 | 26.0* | 6.5 | 2.5 | 9.2
COc1ccc(NC(=O)N(C)C[C@H]2Oc3ccc(NC(=O)Cc4ccccc4)cc3CC(=O)N([C@H](C)CO)C[C@H]2C)cc1 | 3.2 | 1.1 | -3.4 | 31.2* | 6.2
CCc1ccc(S(=O)(=O)Nc2ccc(-c3ccc4nnc(C)n4n3)cc2)s1 | 2.0 | 7.6 | 0.3 | 14.7 | 0.4
SMILES | TCR CD3 inh | PAFAH1B2 inh | PAFAH2 FP inh | pPAFAH FP inh | PAFAH1B3 inh
CC(CS(=O)(=O)c1ccc2c(c1)NC(=O)CS2)C(=O)N1CCN(c2cccc(Cl)c2)CC1 (stereo not given) | -4.4 | -1.1 | -2.0 | 25.3* | -0.4
CS(=O)(=O)Nc1cccc(C2=NN(C(=O)c3cccc([N+](=O)[O-])c3)C(c3cccs3)C2)c1 (stereo not given) | -3.7 | -1.5 | -0.9 | 5.7 | 9.5
Cc1ccc(CC(=O)NCCS(=O)c2ccc(C)cc2)cc1 (stereo not given) | -2.4 | 0.1 | 6.6 | 3.1 | 1.7
O=C(O)CCC(=O)N1CCN(c2nc(-c3ccccc3Cl)c3cc(Br)ccc3n2)CC1 | 11.7 | -0.4 | 8.3 | 33.2* | 5.5
Cc1nn(-c2ccccc2)c(C)c1NC(=O)COC(=O)Cc1cccc(C(F)(F)F)c1 | -4.6 | 3.0 | 8.2 | 6.5 | 12.0
COc1ccc(C2CC(c3ccccc3)=NN2c2ccc(N)cc2)cc1 (stereo not given) | -7.7 | 6.0 | 5.3 | 25.8* | -1.9
COc1ccc(-c2cnnc(N/N=C/c3ccc(O)c(OC)c3)n2)cc1 | 7.6 | 4.8 | -0.8 | 8.2 | 5.4
COc1cc(CNCCO)cc(Cl)c1OCc1ccc(Cl)cc1Cl | 3.3 | 7.9 | 7.0 | 27.5* | 13.3
Cc1cccc(OCCC(=O)OCC(=O)Nc2c(C)nn(-c3ccccc3)c2C)c1 | 0.4 | 1.0 | 2.6 | 29.1* | 3.3
Oc1cccc(NC(=S)N=Nc2c(O)[nH]c3ccc(Br)cc23)c1 | -2.0 | 10.2 | 7.0 | 28.4* | 15.8
O=c1cc(-c2ccc([N+](=O)[O-])cc2)nc2cc(-c3ccc(F)cc3)[nH]n12 | -1.0 | 57.5* | 17.4 | 32.5* | 10.3
Cc1ccccc1NC(=O)c1cccc(NC(=O)c2ccccc2C(=O)O)c1 | 1.2 | 0.4 | 9.9 | 1.7 | 14.7
CCCC[C@@H]1C=C(C(=O)O)[C@H](c2ccc(Cl)c(Cl)c2)N1S(=O)(=O)c1ccc(C)cc1 | -0.9 | 25.9* | 2.2 | -1.4 | 8.9
COCCNC(=S)N/N=C(\C)c1ccc(O)cc1 | -3.8 | 1.0 | -4.0 | 5.2 | 3.8
COc1cc(/C=N/NC(=O)c2ccc(Cn3cc([N+](=O)[O-])cn3)o2)cc(Br)c1O | 9.5 | 3.2 | 7.4 | 10.4 | 10.7
CCOc1ccc(N(CC(=O)N2CCOCC2)S(=O)(=O)c2ccc(SC)cc2)cc1 | -4.2 | 1.1 | 1.3 | 2.8 | -4.8
Cc1cc(C(=O)COc2ccc(C#N)cc2)c(C)n1CC1CCCO1 (stereo not given) | -5.2 | / | / | 6.2 | /
Cc1c(C)c2c(OCC(=O)N[C@@H](CC(C)C)C(=O)O)cc3c(c2oc1=O)CCC(C)(C)O3 | -1.2 | 44.2* | 74.8* | / | -3.1
CNC(=S)N(CCO)Cc1cc2cc3c(cc2[nH]c1=O)OCO3 | -4.7 | 0.8 | 3.6 | 5.1 | 1.7
O=C(CCc1ccc(O)cc1)c1c(O)cc(O)cc1O | 1.5 | 31.0* | -10.9 | 5.0 | -0.1
N#CC1=C(N)c2ccccc2CC12CCCCC2 | -8.4 | 34.8* | 4.3 | 7.1 | -5.0
O=C(COC(=O)c1ccc(Br)o1)Nc1ncc([N+](=O)[O-])s1 | -5.4 | 5.7 | 24.8 | 26.6* | 16.6
COc1cc(C(c2c(C)[nH][nH]c2=O)c2c(C)[nH][nH]c2=O)ccc1OCc1ccc([N+](=O)[O-])cc1 | 1.0 | 25.6* | 1.0 | 10.7 | 8.5
CCn1c(SCC(=O)c2ccc(O)c(O)c2)nnc1-c1ccccc1 | 16.4 | 1.9 | 21.1 | 10.8 | 17.9
Cc1ccc(NS(=O)(=O)c2cc(C(=O)Nc3cccc([N+](=O)[O-])c3)ccc2C)cc1 | 2.8 | -6.2 | -14.2 | -1.0 | -13.2
COc1cccc2c1C(=N)c1c(O)c3c(c(O)c1C2=O)CC(O)(C(C)=O)CC3OC1CC(N)C(O)C(C)O1 (stereo not given) | / | 11.3 | 11.2 | / | 7.6

Source: PubChem BioAssay
